About 2,000 (36%) of roughly 5,500 compounds were called active. Not shown: some 18% with an inconclusive outcome. Cut-off read from the data, not from the text of the source: active = normalized growth mostly below about 0.91 (no sharp cut-off); inconclusive = no clear call, values can overlap the other calls; inactive = mostly above about 0.92. This is one part of the list.
Assay: chemical genetic growth profiling, strain panel (AID 1159580);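 note: tested at 20 µM; growth read once vehicle control cultures reached saturation at 30 °C; 1 = growth at the plate median or of vehicle wells; lower values mean less growth of the strain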
Conditions: growth OD

Measured: normalized growth

Nc1nc2ncc(=O)[nH]c2c(=O)[nH]1
inactive: S. cerevisiae deletion strains, locus YJR075W, strain HOC1, stronger effect = lower value 1.02 | S. cerevisiae deletion strains, locus YKL009W, strain mrt4, stronger effect = lower value 0.973 | S. cerevisiae deletion strains, locus YKL068W, stronger effect = lower value 0.981 | S. cerevisiae deletion strains, locus YKL085W, strain MDH1 (second series), stronger effect = lower value 0.991 | S. cerevisiae deletion strains, locus YKL085W, strain MDH1, stronger effect = lower value 0.991 | S. cerevisiae deletion strains, locus YKL160W, strain elf1, stronger effect = lower value 0.975 | S. cerevisiae deletion strains, locus YKL190W, strain CNB1, stronger effect = lower value 0.991 | S. cerevisiae deletion strains, locus YKR001C, strain vps1, stronger effect = lower value 0.999 | S. cerevisiae deletion strains, locus YKR026C, strain gcn3, stronger effect = lower value 0.977 | S. cerevisiae deletion strains, locus YKR091W, strain srl3, stronger effect = lower value 0.979 | S. cerevisiae deletion strains, locus YLL001W, strain dnm1, stronger effect = lower value 0.946 | S. cerevisiae deletion strains, locus YLL026W, stronger effect = lower value 0.982 | S. cerevisiae deletion strains, locus YLL041C, strain sdh2, stronger effect = lower value 0.976 | S. cerevisiae deletion strains, locus YLR027C, strain aat2, stronger effect = lower value 0.984 | S. cerevisiae deletion strains, locus YLR039C, strain RIC1, stronger effect = lower value 0.997 | S. cerevisiae deletion strains, locus YLR058C, strain SHM2, stronger effect = lower value 0.996 | S. cerevisiae deletion strains, locus YLR102C, strain apc9, stronger effect = lower value 0.984 | S. cerevisiae deletion strains, locus YLR113W, strain HOG1, stronger effect = lower value 0.941 | S. cerevisiae deletion strains, locus YLR221C, strain rsa3, stronger effect = lower value 0.977 | S. cerevisiae deletion strains, locus YLR258W, strain gsy2, stronger effect = lower value 0.982 | S. cerevisiae deletion strains, locus YLR262C, strain YPT6 (second series), stronger effect = lower value 0.986 | S. cerevisiae deletion strains, locus YLR262C, strain YPT6, stronger effect = lower value 0.994 | S. cerevisiae deletion strains, locus YLR268W, strain sec22, stronger effect = lower value 1.01 | S. cerevisiae deletion strains, locus YLR320W, strain mms22, stronger effect = lower value 0.972 | S. cerevisiae deletion strains, locus YLR330W, strain CHS5, stronger effect = lower value 0.992 | S. cerevisiae deletion strains, locus YLR342W, strain FKS1 (second series), stronger effect = lower value 0.997 | S. cerevisiae deletion strains, locus YLR342W, strain FKS1, stronger effect = lower value 0.987 | S. cerevisiae deletion strains, locus YLR357W, strain rsc2, stronger effect = lower value 0.967 | S. cerevisiae deletion strains, locus YLR370C, strain arc18, stronger effect = lower value 0.965 | S. cerevisiae deletion strains, locus YLR371W, strain rom2, stronger effect = lower value 0.976 | S. cerevisiae deletion strains, locus YLR384C, strain iki3, stronger effect = lower value 0.968 | S. cerevisiae deletion strains, locus YLR418C, strain cdc73, stronger effect = lower value 1.05 | S. cerevisiae deletion strains, locus YML016C, strain PPZ1, stronger effect = lower value 1 | S. cerevisiae deletion strains, locus YML032C, strain rad52, stronger effect = lower value 0.967 | S. cerevisiae deletion strains, locus YML120C, strain ndi1, stronger effect = lower value 0.972 | S. cerevisiae deletion strains, locus YML124C, strain tub3, stronger effect = lower value 0.998 | S. cerevisiae deletion strains, locus YMR058W, strain fet3, stronger effect = lower value 0.988 | S. cerevisiae deletion strains, locus YMR078C, strain ctf18, stronger effect = lower value 0.979 | S. cerevisiae deletion strains, locus YMR125W, strain sto1, stronger effect = lower value 0.969 | S. cerevisiae deletion strains, locus YMR129W, stronger effect = lower value 0.972 | S. cerevisiae deletion strains, locus YMR205C, strain PFK2, stronger effect = lower value 0.967 | S. cerevisiae deletion strains, locus YMR223W, strain ubp8, stronger effect = lower value 0.989 | S. cerevisiae deletion strains, locus YMR231W, strain pep5, stronger effect = lower value 0.979 | S. cerevisiae deletion strains, locus YMR263W, strain SAP30, stronger effect = lower value 1.01 | S. cerevisiae deletion strains, locus YMR307W, strain GAS1, stronger effect = lower value 1 | S. cerevisiae deletion strains, locus YNL067W, strain RPL9B, stronger effect = lower value 1.03 | S. cerevisiae deletion strains, locus YNL071W, strain lat1, stronger effect = lower value 0.984 | S. cerevisiae deletion strains, locus YNL128W, strain TEP1, stronger effect = lower value 1.03 | S. cerevisiae deletion strains, locus YNL153C, strain GIM3, stronger effect = lower value 1.01 | S. cerevisiae deletion strains, locus YNL183C, strain NPR1, stronger effect = lower value 0.942 | S. cerevisiae deletion strains, locus YNL209W, strain ssb2, stronger effect = lower value 0.993 | S. cerevisiae deletion strains, locus YNL233W, strain BNI4, stronger effect = lower value 1.01 | S. cerevisiae deletion strains, locus YNL248C, strain rpa49, stronger effect = lower value 0.98 | S. cerevisiae deletion strains, locus YNL250W, strain rad50, stronger effect = lower value 0.987 | S. cerevisiae deletion strains, locus YNL271C, strain bni1, stronger effect = lower value 0.995 | S. cerevisiae deletion strains, locus YNL298W, strain CLA4, stronger effect = lower value 1 | S. cerevisiae deletion strains, locus YNL307C, strain MCK1, stronger effect = lower value 0.991 | S. cerevisiae deletion strains, locus YNL322C, strain KRE1 (second series), stronger effect = lower value 0.967 | S. cerevisiae deletion strains, locus YNL322C, strain KRE1, stronger effect = lower value 1.01 | S. cerevisiae deletion strains, locus YNR049C, strain mso1, stronger effect = lower value 0.973 | S. cerevisiae deletion strains, locus YNR052C, strain pop2, stronger effect = lower value 0.983 | S. cerevisiae deletion strains, locus YOL006C, strain TOP1, stronger effect = lower value 1.11 | S. cerevisiae deletion strains, locus YOL012C, strain htz1 0.879 | S. cerevisiae deletion strains, locus YOL147C, strain pex11, stronger effect = lower value 0.978 | S. cerevisiae deletion strains, locus YOR001W, strain rrp6, stronger effect = lower value 0.986 | S. cerevisiae deletion strains, locus YOR061W, strain CKA2, stronger effect = lower value 1.01 | S. cerevisiae deletion strains, locus YOR069W, strain VPS5, stronger effect = lower value 1 | S. cerevisiae deletion strains, locus YOR070C, strain gyp1, stronger effect = lower value 0.983 | S. cerevisiae deletion strains, locus YOR080W, strain dia2, stronger effect = lower value 0.978 | S. cerevisiae deletion strains, locus YOR083W, strain WHI5, stronger effect = lower value 0.966 | S. cerevisiae deletion strains, locus YOR106W, strain vam3, stronger effect = lower value 0.988 | S. cerevisiae deletion strains, locus YOR136W, strain idh2, stronger effect = lower value 0.987 | S. cerevisiae deletion strains, locus YOR144C, strain elg1, stronger effect = lower value 0.989 | S. cerevisiae deletion strains, locus YOR184W, strain ser1, stronger effect = lower value 0.968 | S. cerevisiae deletion strains, locus YOR231W, strain MKK1, stronger effect = lower value 0.938 | S. cerevisiae deletion strains, locus YOR265W, strain rbl2, stronger effect = lower value 0.981 | S. cerevisiae deletion strains, locus YOR270C, strain vph1, stronger effect = lower value 0.951 | S. cerevisiae deletion strains, locus YOR290C, strain snf2, stronger effect = lower value 0.911 | S. cerevisiae deletion strains, locus YOR316C, strain cot1, stronger effect = lower value 0.985 | S. cerevisiae deletion strains, locus YPL051W, strain arl3, stronger effect = lower value 0.984 | S. cerevisiae deletion strains, locus YPL055C, strain LGE1, stronger effect = lower value 1.02 | S. cerevisiae deletion strains, locus YPL078C, strain atp4, stronger effect = lower value 0.97 | S. cerevisiae deletion strains, locus YPL106C, strain sse1, stronger effect = lower value 0.948 | S. cerevisiae deletion strains, locus YPL240C, strain hsp82, stronger effect = lower value 0.984 | S. cerevisiae deletion strains, locus YPL241C, strain CIN2, stronger effect = lower value 0.994 | S. cerevisiae deletion strains, locus YPL256C, strain CLN2, stronger effect = lower value 0.963 | S. cerevisiae deletion strains, locus YPR119W, strain clb2, stronger effect = lower value 0.974 | S. cerevisiae deletion strains, locus YPR141C, strain kar3, stronger effect = lower value 0.975 | S. cerevisiae deletion strains, locus YPR163C, strain tif3, stronger effect = lower value 0.988 | S. cerevisiae deletion strains, locus YPR167C, strain met16, stronger effect = lower value 1 | S. cerevisiae deletion strains, strain wtn01, stronger effect = lower value 0.994 | S. cerevisiae strains, strain wild type, stronger effect = lower value 1

— PubChem BioAssay AID1159580 (chemical genetic matrix, 2015)
